The target in assay [1] is Retinoic acid receptor alpha (Homo sapiens) (UniProt P10276). As to the kind of experiment: ATG_DR5_RAR_CIS: Attagene CIS-FACTORIAL HepG2 Assay for human Retinoic Acid Receptor Alpha (RARE), DR5 submotif (AID 2282934; active = hit-call score of the fitted dose curve at least 0.9, where 1 is the maximum; inactive = score below 0.9). The conditions noted are these: HepG2 Attagene cis-factorial RARE DR5 reporter, mRNA; actives raise or lower the signal. The method in brief: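 After 24 h of chemical exposure, transiently transfected HepG2 cells were lysed for total RNA; the DR5-regulated reporter transcript was quantified via RT-PCR and capillary electrophoresis, with activity fitted bidirectionally against DMSO.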
Retinoic acid receptor alpha (Homo sapiens), sequence (P10276 whole entry, looked up): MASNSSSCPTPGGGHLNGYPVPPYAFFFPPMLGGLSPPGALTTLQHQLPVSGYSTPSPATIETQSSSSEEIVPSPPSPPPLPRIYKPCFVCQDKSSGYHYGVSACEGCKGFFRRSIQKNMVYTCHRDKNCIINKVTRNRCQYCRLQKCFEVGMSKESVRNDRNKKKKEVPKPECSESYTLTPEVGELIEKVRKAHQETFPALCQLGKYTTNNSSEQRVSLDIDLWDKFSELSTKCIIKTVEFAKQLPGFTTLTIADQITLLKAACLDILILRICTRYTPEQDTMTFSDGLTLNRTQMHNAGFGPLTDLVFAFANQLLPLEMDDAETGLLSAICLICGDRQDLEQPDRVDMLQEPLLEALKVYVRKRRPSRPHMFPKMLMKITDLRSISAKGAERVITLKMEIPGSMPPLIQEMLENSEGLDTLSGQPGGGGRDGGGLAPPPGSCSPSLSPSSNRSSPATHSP

Assay [2] concerns the target Nuclear receptor subfamily 1 group I member 3 (Homo sapiens) (UniProt Q14994). As to the kind of experiment: ATG_CAR_TRANS: Attagene TRANS-FACTORIAL HepG2 Assay for human Constitutive Androstane Receptor (CAR) (AID 2282969).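 Note: activators raise reporter mRNA above DMSO so AC50 marks induction.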 To be noted: HepG2 Attagene TRANS-FACTORIAL CAR reporter. The method in brief:
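HepG2 cells transiently transfected with GAL4-UAS reporter units; TRANS format reads activity of exogenous chimeric NR-Gal4 protein. After 24 h dosing, reporter mRNA quantified by RT-PCR, 6-FAM labelling and capillary electrophoresis; gain of signal fitted against DMSO.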

Assay [3] concerns the target Oxysterols receptor LXR-alpha (Homo sapiens) (UniProt Q13133). As to the kind of experiment: ATG_LXRa_TRANS: Attagene TRANS-FACTORIAL HepG2 Assay for human Liver X Receptor alpha (LXRa) (AID 2282980). To be noted: HepG2 Attagene TRANS reporter, LXRa transactivation. The method in brief: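 HepG2 cells transiently transfected with GAL4-UAS reporter units for chimeric NR-Gal4 proteins, exposed to chemicals for 24 h. Reporter mRNA quantified by RT-PCR and capillary electrophoresis; gain of signal fitted relative to DMSO.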

For assay [4], the target named is Oxysterols receptor LXR-beta (Homo sapiens) (UniProt P55055). As to the kind of experiment: ATG_LXRb_TRANS: Attagene TRANS-FACTORIAL HepG2 Assay for human Liver X Receptor beta (LXRb) (AID 2282981). To be noted: HepG2 Attagene TRANS GAL4-LXRb reporter, mRNA. The method in brief: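 HepG2 cells transiently transfected with GAL4-UAS reporter units for chimeric NR-Gal4 proteins, dosed for 24 h. Reporter transcripts measured by RT-PCR and capillary electrophoresis; gain-of-signal fitting relative to DMSO.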
Oxysterols receptor LXR-beta (Homo sapiens), sequence (P55055 whole entry, looked up, the tested form may be a part): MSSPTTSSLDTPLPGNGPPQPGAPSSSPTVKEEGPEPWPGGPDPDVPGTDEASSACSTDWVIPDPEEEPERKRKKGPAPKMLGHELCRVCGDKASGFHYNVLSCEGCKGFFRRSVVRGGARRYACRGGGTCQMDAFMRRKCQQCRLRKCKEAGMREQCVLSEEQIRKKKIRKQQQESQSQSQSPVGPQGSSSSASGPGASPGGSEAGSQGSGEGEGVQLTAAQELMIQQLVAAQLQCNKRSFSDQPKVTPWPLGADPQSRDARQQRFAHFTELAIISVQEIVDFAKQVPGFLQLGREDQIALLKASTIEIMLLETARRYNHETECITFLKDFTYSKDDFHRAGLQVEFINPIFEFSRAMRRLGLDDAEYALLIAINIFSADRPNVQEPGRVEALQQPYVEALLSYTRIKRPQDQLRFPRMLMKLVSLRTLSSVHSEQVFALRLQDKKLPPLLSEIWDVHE

The target of assay [5] is Nuclear receptor subfamily 4 group A member 2 (Homo sapiens) (UniProt P43354). Kind of assay: ATG_NURR1_TRANS: Attagene TRANS-FACTORIAL HepG2 Assay for human Nuclear Receptor Related Protein 1 (NURR1) (AID 2282985). To be noted: HepG2 Attagene TRANS reporter, mRNA readout. The method in brief: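 HepG2 cells transiently transfected with NURR1-Gal4 chimera and GAL4-UAS reporter units; after 24 hr compound exposure, reporter mRNA quantified by RT-PCR and capillary electrophoresis; gain of signal fitted against DMSO.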
Nuclear receptor subfamily 4 group A member 2 (Homo sapiens), sequence (P43354 whole entry, looked up, the tested form may be a part): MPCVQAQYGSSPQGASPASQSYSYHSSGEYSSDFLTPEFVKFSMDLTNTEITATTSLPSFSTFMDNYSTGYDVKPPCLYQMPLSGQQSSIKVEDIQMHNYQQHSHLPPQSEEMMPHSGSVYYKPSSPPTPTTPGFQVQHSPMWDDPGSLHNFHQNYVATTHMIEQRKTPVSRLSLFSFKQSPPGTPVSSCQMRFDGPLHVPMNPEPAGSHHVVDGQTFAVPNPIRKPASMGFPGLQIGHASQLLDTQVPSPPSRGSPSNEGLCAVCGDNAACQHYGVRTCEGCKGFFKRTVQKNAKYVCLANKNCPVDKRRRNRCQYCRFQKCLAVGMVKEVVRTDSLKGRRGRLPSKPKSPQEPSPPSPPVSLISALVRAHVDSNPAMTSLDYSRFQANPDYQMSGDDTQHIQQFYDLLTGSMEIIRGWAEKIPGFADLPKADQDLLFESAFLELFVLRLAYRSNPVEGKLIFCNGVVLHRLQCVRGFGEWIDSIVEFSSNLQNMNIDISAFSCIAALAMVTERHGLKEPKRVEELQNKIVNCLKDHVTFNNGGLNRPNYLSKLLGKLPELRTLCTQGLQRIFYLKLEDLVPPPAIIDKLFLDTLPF

Assay [6] addresses Peroxisome proliferator-activated receptor gamma (Homo sapiens) (UniProt P37231). Kind of assay: ATG_PPARg_TRANS: Attagene TRANS-FACTORIAL HepG2 Assay for human Peroxisome Proliferator-activated Receptor-gamma (PPARg) (AID 2283007). The method in brief: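 A TRANS-format multiplexed reporter assay measures activity of an exogenous chimeric NR-Gal4 protein in HepG2 cells. After 24 h of chemical exposure, reporter transcripts are amplified, fluorescently labelled and sized by capillary electrophoresis, with gain of signal scored against DMSO.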

The target of assay [7] is human RAR-related Orphan Receptor beta (RORb), RORB (gene 6096) (UniProt Q92753). As to the kind of experiment: ATG_RORb_TRANS: Attagene TRANS-FACTORIAL HepG2 Assay for human RAR-related Orphan Receptor beta (RORb) (AID 2283010). The method in brief: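 HepG2 cells transiently transfected with GAL4-UAS reporter units expressing chimeric NR-Gal4 protein; reporter mRNA measured 24 h after dosing by RT-PCR, 6-FAM labelling and capillary electrophoresis. Gain-of-signal fitted relative to DMSO baseline.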
human RAR-related Orphan Receptor beta (RORb), RORB (gene 6096), sequence (Q92753 whole entry, looked up, the tested form may be a part): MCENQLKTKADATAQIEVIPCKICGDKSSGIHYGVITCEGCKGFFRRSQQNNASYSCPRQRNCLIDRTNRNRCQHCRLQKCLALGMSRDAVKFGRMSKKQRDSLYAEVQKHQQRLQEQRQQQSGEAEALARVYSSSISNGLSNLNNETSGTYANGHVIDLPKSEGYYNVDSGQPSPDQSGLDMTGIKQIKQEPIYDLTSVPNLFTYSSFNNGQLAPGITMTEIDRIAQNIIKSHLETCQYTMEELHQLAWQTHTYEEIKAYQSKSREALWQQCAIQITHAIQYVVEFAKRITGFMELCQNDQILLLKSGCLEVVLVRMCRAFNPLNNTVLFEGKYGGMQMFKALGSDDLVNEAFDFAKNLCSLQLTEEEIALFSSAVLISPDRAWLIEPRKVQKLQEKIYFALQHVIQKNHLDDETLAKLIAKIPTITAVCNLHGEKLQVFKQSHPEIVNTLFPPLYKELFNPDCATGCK

Assay [8] deals with Retinoic acid receptor RXR-alpha (Homo sapiens) (UniProt P19793). As to the kind of experiment: ATG_RXRa_TRANS: Attagene TRANS-FACTORIAL HepG2 Assay for human Retinoid X Receptor alpha (RXRa) (AID 2283012). The method in brief: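 HepG2 cells transiently transfected with GAL4-UAS reporter units and chimeric RXRa-Gal4 protein, treated 24 h. Reporter mRNA measured by RT-PCR, fluorescent labelling, HpaI digestion and capillary electrophoresis. Induction fitted against DMSO.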

Assay [9] can be described thus: TOX21_p53_BLA_p4_viability: Viability Assessment in the Tox21 HCT-116 p53 Agonism Beta-lactamase Assay, Phase 4 (AID 2283597).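 Note: hits lower the luminescence signal meaning cytotoxicity.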 The method in brief:
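HCT-116 p53-bla cells, 4000/well, dosed after 5 h attachment and incubated 16 h at 37 °C, 5% CO2. Viability from CellTiter-Glo ATP luminescence after 30 min at room temperature, taken after the beta-lactamase read; loss of signal indicates cytotoxicity.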

The nature of assay [10]: ATG_M_32_TRANS: Attagene TRANS-FACTORIAL HepG2 Assay for M32 Transcription Factor (Internal Marker) (AID 2282984). To be noted: HepG2 Attagene TRANS M32 internal marker reporter. The method in brief:
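HepG2 cells transiently transfected with GAL4-UAS reporter units, dosed for 24 hours. Reporter mRNA quantified by RT-PCR, 6-FAM labelling, HpaI digestion and capillary electrophoresis; internal-marker signal fitted upward relative to DMSO.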

Assay [11] deals with human Peroxisome Proliferator-activated Receptor delta (PPARd), PPARD (gene 5467) (UniProt Q03181). Kind of assay: ATG_PPARd_TRANS: Attagene TRANS-FACTORIAL HepG2 Assay for human Peroxisome Proliferator-activated Receptor delta (PPARd) (AID 2283002). The method in brief:
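Fluorescence from capillary electrophoresis of labelled RT-PCR reporter fragments gives the signal; DMSO sets baseline. Cells: HepG2 transiently carrying GAL4-UAS reporter units plus chimeric nuclear receptor-Gal4 proteins, exposed to chemicals for 24 h.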

The target of assay [12] is human RAR-related Orphan Receptor gamma (RORg), RORC (gene 6097) (UniProt P51449). As to the kind of experiment: ATG_RORg_TRANS: Attagene TRANS-FACTORIAL HepG2 Assay for human RAR-related Orphan Receptor gamma (RORg) (AID 2283011). The method in brief: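 HepG2 cells transiently transfected with GAL4-UAS reporter units and chimeric RORg-Gal4 construct; after 24 h chemical exposure, reporter mRNA measured by RT-PCR with fluorescent capillary electrophoresis, gain of signal fitted against DMSO.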
human RAR-related Orphan Receptor gamma (RORg), RORC (gene 6097), sequence (P51449 whole entry, looked up, the tested form may be a part): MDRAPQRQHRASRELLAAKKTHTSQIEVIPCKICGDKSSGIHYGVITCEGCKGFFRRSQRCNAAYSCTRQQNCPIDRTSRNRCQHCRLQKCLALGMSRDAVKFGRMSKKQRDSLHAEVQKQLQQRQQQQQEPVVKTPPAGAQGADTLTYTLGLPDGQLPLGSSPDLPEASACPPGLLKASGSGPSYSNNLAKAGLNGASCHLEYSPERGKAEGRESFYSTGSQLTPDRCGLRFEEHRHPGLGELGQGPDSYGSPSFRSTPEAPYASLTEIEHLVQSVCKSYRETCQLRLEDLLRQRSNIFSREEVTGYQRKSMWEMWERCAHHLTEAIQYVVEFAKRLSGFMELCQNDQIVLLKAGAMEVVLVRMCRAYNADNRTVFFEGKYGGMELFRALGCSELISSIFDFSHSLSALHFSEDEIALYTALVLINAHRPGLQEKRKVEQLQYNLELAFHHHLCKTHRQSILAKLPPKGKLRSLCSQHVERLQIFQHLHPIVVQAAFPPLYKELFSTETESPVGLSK

Assay [13] addresses human Thyroid Receptor alpha (THRa1), THRA (gene 7067) (UniProt P10827). As to the kind of experiment: ATG_THRa1_TRANS: Attagene TRANS-FACTORIAL HepG2 Assay for human Thyroid Receptor alpha (THRa1) (AID 2283014). The method in brief: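 HepG2 cells transiently transfected with chimeric NR-Gal4 and GAL4-UAS reporter units, dosed 24 h. Reporter mRNA quantified by RT-PCR, fluorescent labeling, HpaI digestion and capillary electrophoresis; gain-of-signal fit versus DMSO.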

A short description of assay [14]: ACEA_ER_AUC_viability: ACEA Biosciences xCELLigence Real-Time Cell Analysis on Estrogen Receptor Agonism for Viability (AID 2283782).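 Note: continuous compound exposure with impedance area under curve over 80 h; hit means loss of impedance signal meaning reduced cell growth or viability.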 The method in brief:
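T47D cells preconditioned in phenol red-free RPMI with charcoal-stripped FBS, then dosed with 8-point 1:4 series from 100 uM (up to 0.5% DMSO). Impedance monitored up to ~80 h; area-under-curve loss versus DMSO taken as viability.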

A short description of assay [15]: ATG_M_19_TRANS: Attagene TRANS-FACTORIAL HepG2 Assay for M19 Transcription Factor (Internal Marker) (AID 2282974). To be noted: HepG2 Attagene TRANS-FACTORIAL M19 internal marker reporter. The method in brief: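 Cells: human HepG2, transiently transfected with multiplexed reporter transcription units. Exposure: 24 h. Detection: RT-PCR of reporter mRNA with capillary electrophoresis. Analysis: gain-of-signal vs DMSO.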

Assay [16] in a line: ATG_GAL4_TRANS: Attagene TRANS-FACTORIAL HepG2 Assay for GAL4 (Internal Marker) (AID 2282976). To be noted: HepG2 Attagene TRANS GAL4 internal marker reporter. The method in brief: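 Background-control readout: GAL4-UAS reporter transcript in transiently transfected HepG2 cells after 24 h compound exposure. Measured by RT-PCR, 6-FAM primer extension, HpaI digest and capillary electrophoresis; gain-of-signal fit versus DMSO.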

Assay [17] in a line: CCTE_Harrill_HTTr_Viability_MCF7: CCTE's 6-hour Cell Viability Assessment for the High-Throughput Transcriptomics (HTTr) Platform, in MCF-7 cells cultured in DMEM + 10% fetal bovine serum, Harrill Lab (AID 2284010; active = hit-call score of the fitted dose curve at least 0.9, where 1 is the maximum; inactive = score below 0.9). The method in brief:
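MCF-7 cells in DMEM + 10% FBS, 384-well, exposed 6 h to an eight-point dilution series. Membrane integrity scored by high-content imaging of propidium iodide exclusion; bidirectional fit versus DMSO.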

Assay [18] can be described thus: CCTE_Harrill_HTTr_Apoptosis_MCF7: CCTE's 6-hour Apoptosis Assessment for the High-Throughput Transcriptomics (HTTr) Platform, in MCF-7 cells cultured in DMEM + 10% fetal bovine serum, Harrill Lab (AID 2284011; active = hit-call score of the fitted dose curve at least 0.9, where 1 is the maximum; inactive = score below 0.9). The method in brief:
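MCF-7 cells in DMEM + 10% FBS exposed 6 h to chemicals over an eight-point dilution series. Caspase-3/7 activation imaged by high-content CellEvent Green staining; fitted bidirectionally versus DMSO.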

The target in assay [19] is Estrogen-related receptor gamma (Homo sapiens) (UniProt P62508). As to the kind of experiment: ATG_ERRg_TRANS: Attagene TRANS-FACTORIAL HepG2 Assay for human Estrogen-Related Receptor gamma (ERRg) (AID 2282977).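 Note: hits increase reporter signal over DMSO so potencies reflect activators.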 To be noted: HepG2 Attagene TRANS reporter, ERRg transactivation. The method in brief: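 HepG2 cells transiently transfected with multiplexed GAL4-UAS reporter units driven by chimeric NR-Gal4 proteins; 24 h exposure. Reporter mRNA quantified by RT-PCR, fluorescent labelling, HpaI digestion and capillary electrophoresis; gain of signal vs DMSO.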

SMILES strings stand for the structures. Results filed as inconclusive are left out. Activity calls are given as the source filed them. Rule for the calls, unless noted: active = hit-call score of the fitted dose curve at least 0.9, where 1 is the maximum; inconclusive = response in the unintended direction; inactive = score below 0.9.

Nuclear receptor subfamily 1 group I member 3 (Homo sapiens), sequence (Q14994 whole entry, looked up, the tested form may be a part): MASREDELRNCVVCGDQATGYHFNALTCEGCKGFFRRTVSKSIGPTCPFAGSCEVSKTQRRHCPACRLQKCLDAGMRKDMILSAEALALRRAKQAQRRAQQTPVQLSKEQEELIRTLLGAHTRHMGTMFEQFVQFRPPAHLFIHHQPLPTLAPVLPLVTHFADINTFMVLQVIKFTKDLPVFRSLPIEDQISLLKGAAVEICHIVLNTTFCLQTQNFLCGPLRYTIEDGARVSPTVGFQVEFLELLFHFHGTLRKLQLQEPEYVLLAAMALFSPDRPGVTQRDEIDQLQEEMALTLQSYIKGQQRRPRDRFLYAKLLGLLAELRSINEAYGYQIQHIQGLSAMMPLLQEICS
human Peroxisome Proliferator-activated Receptor delta (PPARd), PPARD (gene 5467), sequence (Q03181 whole entry, looked up, the tested form may be a part): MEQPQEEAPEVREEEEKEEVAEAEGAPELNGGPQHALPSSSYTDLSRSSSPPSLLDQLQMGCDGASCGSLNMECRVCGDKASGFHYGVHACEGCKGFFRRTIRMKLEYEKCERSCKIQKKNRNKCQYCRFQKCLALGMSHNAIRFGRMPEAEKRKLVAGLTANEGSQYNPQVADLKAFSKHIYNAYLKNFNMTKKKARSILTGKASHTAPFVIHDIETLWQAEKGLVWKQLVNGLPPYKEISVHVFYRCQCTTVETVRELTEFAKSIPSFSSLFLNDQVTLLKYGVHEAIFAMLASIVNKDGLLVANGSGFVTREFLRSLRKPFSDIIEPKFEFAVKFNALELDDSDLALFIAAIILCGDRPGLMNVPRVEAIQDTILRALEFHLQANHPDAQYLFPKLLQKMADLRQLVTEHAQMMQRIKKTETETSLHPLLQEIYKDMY
human Thyroid Receptor alpha (THRa1), THRA (gene 7067), sequence (P10827 whole entry, looked up, the tested form may be a part): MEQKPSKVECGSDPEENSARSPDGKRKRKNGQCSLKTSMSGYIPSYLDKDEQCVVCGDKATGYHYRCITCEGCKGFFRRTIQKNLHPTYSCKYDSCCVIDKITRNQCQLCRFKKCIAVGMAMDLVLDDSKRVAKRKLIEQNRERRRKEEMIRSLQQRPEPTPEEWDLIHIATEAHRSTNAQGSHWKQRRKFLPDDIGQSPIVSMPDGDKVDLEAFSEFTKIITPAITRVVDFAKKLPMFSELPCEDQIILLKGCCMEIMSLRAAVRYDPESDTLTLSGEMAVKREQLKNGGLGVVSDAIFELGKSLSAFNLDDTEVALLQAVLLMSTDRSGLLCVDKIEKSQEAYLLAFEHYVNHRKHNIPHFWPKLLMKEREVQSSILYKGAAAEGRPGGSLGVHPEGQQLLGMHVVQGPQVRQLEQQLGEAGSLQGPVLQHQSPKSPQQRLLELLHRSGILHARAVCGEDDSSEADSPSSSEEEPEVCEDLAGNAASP
Oxysterols receptor LXR-alpha (Homo sapiens), sequence (Q13133 whole entry, looked up, the tested form may be a part): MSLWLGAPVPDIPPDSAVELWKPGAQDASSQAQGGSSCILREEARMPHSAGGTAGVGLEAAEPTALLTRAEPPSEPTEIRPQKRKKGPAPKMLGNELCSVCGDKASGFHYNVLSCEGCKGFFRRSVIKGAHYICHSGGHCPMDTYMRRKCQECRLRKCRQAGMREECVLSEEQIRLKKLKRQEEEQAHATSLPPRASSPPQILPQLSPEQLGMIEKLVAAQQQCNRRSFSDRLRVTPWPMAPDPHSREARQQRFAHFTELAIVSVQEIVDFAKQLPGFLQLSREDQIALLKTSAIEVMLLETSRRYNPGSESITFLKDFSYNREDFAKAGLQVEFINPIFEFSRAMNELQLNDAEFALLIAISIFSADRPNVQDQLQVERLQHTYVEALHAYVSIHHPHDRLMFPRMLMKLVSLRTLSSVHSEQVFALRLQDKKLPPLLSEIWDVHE
Peroxisome proliferator-activated receptor gamma (Homo sapiens), sequence (P37231 whole entry, looked up, the tested form may be a part): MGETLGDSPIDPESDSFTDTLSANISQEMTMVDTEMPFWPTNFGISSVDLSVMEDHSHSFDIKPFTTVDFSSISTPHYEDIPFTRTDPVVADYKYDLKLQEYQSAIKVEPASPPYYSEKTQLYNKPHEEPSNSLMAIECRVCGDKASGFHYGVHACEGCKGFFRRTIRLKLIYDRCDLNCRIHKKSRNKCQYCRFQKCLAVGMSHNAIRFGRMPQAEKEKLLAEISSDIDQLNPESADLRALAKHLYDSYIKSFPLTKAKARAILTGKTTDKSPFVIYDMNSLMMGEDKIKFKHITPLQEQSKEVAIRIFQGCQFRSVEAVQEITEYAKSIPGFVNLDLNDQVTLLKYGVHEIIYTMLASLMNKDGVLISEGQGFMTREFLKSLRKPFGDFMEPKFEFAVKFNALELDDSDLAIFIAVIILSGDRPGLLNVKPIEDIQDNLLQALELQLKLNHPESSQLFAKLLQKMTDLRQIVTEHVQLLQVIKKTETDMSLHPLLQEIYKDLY

As for `Clc1ccc(Sc2cc(Cl)c(Cl)cc2Cl)cc1`, the compound was called inactive in assay [1], in assay [2], in [3], in assay [4], in assay [5] and in assay [6]. Besides, the compound was called inactive in [7], in assay [8] and in [9].
`CO[Si](CCCNCCN)(OC)OC`: the outcome in [1], in [4], in assay [10], in [5], in [11] and in [7] was inactive. The result in [12], in assay [13] and in [14] was inactive.
Consider `CNC(=C[N+](=O)[O-])NCCSCc1csc(CN(C)C)n1`, for which the call in assay [2], in [15], in assay [16], in [3], in [9] and in assay [17] was inactive. Further, the result in assay [18] was inactive.
With `C=CCOCC(CC)(CO)COCC=C`, the compound was called inactive in assay [1], in assay [2], in assay [15], in assay [4], in assay [11] and in assay [12]. Besides, the compound was called inactive in [13], in [9] and in assay [14].
As for `Oc1cccc2ccccc12`, the call in assay [5], in [11], in assay [12], in assay [13], in assay [9] and in assay [17] was inactive. The result in [18] was inactive.
As to `O=[N+]([O-])c1ccc2nc[nH]c2c1`, the result in [15], in assay [3], in assay [5], in assay [6], in assay [7] and in assay [12] was inactive. For the same compound, the result in assay [13], in [14], in assay [17] and in assay [18] was inactive.
In the case of `NCc1ccccc1`, the result in assay [2], in assay [15], in [16], in assay [19], in [10] and in [12] was inactive. Besides, the compound was classed as inactive in assay [9], in [17] and in assay [18]. The AC50 in assay [14] is 50 µM (active).

For the origin of these results see PubChem BioAssay (EPA / NIEHS).
